Measured values: the supplement of paper PMC9446081
± gives the standard deviation of the averaged measurements.

How the values were obtained:
Assay in all cases: relative enzymatic activity vs untreated control (fraction); higher = less inhibition
Conditions in all cases: 100 µM; incubation time: 2 h at 37 C
DNA gyrase = system: DNA gyrase
Method: (§1)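 In vitro enzymatic inhibition assays (ProFoldin kits) for 12 purified essential E. coli enzymes or complexes, each treated with 218 active antibacterial compounds at 100 µM for 2 h at 37°C. Read-outs were fluorescence or absorbance (phosphate detection, dye binding), converted to activity via standard curves and expressed relative to untreated DMSO controls.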

DNA helicase = DNA helicase (UniProt P0ACB1)
Method: as §1

DNA ligase = DNA ligase (UniProt B1XA82)
Method: as §1

DNA polymerase = DNA polymerase (UniProt P10443)
Method: as §1

DNA primase = DNA primase (UniProt P0ABS7)
Method: as §1

GlmU = GlmU (UniProt A7ZTU1)
Method: as §1

Guanlyate kinase = Guanlyate kinase (UniProt Q0TBG1)
Method: as §1

MurA = MurA (UniProt Q3YX52)
Method: as §1

MurD = target: T1, MurD (UniProt P14900)
T1 sequence (whole entry): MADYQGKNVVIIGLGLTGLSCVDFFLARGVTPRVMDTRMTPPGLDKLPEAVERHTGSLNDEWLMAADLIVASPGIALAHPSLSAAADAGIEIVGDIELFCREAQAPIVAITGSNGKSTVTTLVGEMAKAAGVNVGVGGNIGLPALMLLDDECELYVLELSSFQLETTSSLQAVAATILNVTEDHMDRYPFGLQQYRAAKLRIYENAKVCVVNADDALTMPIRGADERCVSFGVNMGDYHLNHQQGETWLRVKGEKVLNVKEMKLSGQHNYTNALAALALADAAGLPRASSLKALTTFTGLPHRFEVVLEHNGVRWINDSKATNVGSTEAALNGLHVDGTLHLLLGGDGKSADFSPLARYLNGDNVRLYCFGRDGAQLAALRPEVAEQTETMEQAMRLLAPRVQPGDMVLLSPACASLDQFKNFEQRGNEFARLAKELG
Method: as §1

MurF = target: T2, MurF (UniProt P11880)
T2 sequence (whole entry): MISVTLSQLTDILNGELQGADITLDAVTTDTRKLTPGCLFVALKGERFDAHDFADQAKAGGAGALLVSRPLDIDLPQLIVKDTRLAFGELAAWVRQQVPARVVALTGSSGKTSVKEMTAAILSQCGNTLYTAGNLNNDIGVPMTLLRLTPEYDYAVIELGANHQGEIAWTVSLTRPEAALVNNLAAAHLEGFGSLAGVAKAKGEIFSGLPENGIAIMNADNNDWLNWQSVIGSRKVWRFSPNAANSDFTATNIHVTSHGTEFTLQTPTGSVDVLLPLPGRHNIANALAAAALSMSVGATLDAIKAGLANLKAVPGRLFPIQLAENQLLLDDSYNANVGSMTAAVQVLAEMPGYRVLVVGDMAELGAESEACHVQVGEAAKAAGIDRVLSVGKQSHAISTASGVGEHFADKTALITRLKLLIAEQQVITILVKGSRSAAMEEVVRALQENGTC
Method: as §1

RNA polymerase = system: RNA polymerase
Method: as §1

MurC = MurC (UniProt C4ZRI6)
Method: as §1

Chain of Guanlyate kinase (Q0TBG1 whole entry): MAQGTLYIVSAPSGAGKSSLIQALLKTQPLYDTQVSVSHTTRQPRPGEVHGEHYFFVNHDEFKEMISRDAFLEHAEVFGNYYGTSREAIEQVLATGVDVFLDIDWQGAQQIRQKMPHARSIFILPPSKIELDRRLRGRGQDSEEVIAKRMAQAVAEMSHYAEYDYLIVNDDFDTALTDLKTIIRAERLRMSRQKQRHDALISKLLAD
Chain of DNA helicase (P0ACB1 whole entry): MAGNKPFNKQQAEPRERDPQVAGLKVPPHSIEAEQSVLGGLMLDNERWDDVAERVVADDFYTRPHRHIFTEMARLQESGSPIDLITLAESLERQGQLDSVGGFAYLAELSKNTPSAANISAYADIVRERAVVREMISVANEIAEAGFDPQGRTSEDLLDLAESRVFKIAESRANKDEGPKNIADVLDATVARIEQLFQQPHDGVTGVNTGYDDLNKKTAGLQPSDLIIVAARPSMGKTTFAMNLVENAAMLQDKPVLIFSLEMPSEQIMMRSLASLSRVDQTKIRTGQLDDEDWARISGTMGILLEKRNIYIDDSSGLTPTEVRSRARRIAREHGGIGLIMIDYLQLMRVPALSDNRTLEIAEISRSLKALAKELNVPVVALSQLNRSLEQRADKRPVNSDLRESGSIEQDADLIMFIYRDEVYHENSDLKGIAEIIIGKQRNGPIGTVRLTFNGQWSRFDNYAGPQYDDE
Chain of GlmU (A7ZTU1 whole entry, looked up): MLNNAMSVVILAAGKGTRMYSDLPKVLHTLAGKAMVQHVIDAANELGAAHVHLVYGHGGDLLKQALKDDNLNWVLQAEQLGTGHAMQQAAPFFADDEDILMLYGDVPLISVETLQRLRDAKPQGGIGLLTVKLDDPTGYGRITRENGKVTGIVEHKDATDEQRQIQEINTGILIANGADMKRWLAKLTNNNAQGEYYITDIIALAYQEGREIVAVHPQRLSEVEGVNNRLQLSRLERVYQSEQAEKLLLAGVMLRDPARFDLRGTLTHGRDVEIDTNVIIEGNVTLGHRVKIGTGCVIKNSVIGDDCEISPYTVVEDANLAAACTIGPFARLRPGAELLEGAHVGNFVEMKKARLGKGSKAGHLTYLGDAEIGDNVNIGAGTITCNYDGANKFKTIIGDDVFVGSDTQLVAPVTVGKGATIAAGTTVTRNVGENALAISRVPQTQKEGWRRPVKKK
Chain of MurA (Q3YX52 whole entry): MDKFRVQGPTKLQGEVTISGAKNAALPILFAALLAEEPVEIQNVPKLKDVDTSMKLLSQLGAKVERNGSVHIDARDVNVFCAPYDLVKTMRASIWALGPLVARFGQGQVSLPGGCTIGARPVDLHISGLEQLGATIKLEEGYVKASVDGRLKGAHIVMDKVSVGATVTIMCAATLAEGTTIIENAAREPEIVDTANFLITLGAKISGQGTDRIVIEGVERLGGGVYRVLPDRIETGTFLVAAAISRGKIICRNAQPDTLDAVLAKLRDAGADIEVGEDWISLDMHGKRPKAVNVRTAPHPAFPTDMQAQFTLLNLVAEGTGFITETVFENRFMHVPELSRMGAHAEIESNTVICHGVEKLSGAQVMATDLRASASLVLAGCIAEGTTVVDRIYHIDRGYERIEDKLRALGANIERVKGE
Chain of DNA ligase (B1XA82 whole entry): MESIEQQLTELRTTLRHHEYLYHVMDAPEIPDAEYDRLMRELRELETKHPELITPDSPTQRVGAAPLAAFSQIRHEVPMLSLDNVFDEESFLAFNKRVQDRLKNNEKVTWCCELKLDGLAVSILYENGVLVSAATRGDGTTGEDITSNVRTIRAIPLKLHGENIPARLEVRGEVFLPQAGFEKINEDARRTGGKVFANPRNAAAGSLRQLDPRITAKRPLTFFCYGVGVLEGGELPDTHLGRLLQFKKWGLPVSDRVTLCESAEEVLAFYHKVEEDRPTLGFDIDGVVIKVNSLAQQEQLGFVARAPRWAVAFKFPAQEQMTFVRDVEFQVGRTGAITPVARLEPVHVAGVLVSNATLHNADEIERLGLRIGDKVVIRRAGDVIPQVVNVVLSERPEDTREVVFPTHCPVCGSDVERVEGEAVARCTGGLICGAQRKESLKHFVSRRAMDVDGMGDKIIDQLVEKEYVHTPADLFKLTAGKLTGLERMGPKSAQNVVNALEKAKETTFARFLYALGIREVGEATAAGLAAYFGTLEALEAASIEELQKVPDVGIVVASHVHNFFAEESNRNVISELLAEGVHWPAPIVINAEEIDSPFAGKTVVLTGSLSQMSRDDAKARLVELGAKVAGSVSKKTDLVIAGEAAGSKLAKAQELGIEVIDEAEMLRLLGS
Chain of DNA polymerase (P10443 whole entry): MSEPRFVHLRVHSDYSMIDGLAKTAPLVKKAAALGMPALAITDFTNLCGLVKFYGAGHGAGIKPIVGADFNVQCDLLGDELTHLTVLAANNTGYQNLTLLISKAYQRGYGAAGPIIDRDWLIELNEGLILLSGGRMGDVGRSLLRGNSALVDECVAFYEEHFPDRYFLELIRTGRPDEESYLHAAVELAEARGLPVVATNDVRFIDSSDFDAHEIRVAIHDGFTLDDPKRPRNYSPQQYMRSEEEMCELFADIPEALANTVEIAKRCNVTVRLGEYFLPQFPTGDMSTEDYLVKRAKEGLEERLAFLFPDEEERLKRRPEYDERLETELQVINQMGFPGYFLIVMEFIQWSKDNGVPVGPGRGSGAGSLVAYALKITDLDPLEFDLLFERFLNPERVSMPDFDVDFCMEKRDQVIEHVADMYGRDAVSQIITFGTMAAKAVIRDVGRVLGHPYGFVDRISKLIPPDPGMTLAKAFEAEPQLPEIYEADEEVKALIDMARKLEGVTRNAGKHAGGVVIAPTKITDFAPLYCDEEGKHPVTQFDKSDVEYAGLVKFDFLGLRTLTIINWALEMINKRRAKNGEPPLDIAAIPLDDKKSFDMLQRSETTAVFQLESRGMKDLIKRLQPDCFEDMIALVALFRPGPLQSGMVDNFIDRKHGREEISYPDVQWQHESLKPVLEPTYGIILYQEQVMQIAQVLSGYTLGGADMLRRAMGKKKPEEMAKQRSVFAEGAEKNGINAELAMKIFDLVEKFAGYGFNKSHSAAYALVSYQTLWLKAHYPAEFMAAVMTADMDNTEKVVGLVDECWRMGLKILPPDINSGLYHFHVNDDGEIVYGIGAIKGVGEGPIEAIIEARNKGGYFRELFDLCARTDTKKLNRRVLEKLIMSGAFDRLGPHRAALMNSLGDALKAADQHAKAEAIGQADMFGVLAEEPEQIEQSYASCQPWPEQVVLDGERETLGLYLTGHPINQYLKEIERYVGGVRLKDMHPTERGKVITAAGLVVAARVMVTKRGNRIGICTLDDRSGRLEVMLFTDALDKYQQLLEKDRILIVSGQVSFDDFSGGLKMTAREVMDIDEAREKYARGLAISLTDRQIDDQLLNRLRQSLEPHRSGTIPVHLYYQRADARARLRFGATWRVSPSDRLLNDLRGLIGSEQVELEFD
Chain of DNA primase (P0ABS7 whole entry): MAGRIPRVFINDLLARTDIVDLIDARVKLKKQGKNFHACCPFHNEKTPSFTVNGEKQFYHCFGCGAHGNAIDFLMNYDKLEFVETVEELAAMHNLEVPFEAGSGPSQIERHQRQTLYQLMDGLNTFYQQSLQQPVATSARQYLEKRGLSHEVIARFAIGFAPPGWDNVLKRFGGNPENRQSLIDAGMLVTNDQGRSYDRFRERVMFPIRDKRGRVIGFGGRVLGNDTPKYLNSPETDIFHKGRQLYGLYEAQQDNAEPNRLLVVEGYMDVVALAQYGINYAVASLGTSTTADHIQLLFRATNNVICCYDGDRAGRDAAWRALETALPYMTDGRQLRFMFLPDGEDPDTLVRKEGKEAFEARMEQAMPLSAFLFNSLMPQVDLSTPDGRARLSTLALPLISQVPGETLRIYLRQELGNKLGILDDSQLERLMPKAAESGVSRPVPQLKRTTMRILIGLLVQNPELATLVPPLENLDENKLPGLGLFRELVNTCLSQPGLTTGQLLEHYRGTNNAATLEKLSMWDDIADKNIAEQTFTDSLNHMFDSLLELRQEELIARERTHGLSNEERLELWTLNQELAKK
Chain of MurC (C4ZRI6 whole entry, looked up): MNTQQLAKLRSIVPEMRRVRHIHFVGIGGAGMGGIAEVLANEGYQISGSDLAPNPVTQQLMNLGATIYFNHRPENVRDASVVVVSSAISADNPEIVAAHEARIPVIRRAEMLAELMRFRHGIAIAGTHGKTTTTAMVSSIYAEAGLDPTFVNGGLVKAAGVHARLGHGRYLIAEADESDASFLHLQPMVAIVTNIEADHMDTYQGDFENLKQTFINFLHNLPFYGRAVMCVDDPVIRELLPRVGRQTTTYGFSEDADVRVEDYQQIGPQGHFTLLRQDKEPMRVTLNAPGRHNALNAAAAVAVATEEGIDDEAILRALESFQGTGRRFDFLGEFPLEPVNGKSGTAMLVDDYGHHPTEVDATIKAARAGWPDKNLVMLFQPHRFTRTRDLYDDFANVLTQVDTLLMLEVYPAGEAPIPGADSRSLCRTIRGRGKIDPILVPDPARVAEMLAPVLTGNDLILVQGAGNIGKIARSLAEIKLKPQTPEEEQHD

SMILES | relative enzymatic activity (DNA gyrase) | relative enzymatic activity (DNA helicase) | relative enzymatic activity (DNA ligase) | relative enzymatic activity (DNA polymerase) | relative enzymatic activity (DNA primase) | relative enzymatic activity (GlmU) | relative enzymatic activity (Guanlyate kinase) | relative enzymatic activity (MurA) | relative enzymatic activity (MurD) | relative enzymatic activity (MurF) | relative enzymatic activity (RNA polymerase) | relative enzymatic activity (MurC)
CN(C)C1C(O)=C(C(N)=O)C(=O)C2(O)C(O)=C3C(=O)c4c(O)ccc(Cl)c4C(O)C3CC12.Cl (stereo not given) | 0.59 ± 0.38 | 0.359 ± 0.13 | 1.03 ± 0.047 | 1.16 ± 0.26 | 0.64 ± 0.12 | 1.005 ± 0.0054 | 0.874 ± 0.1 | 0.133 ± 0.045 | 0.593 ± 0.41 | 0.937 ± 0.17 | 0.804 ± 0.072 | –
O=C(NO)c1cn(-c2cccc(C(=O)N3CCC4(CC3)C(=O)NCN4c3ccccc3)c2)nn1 | ≤ 0 | 0.0673 ± 0.0027 | 0.205 ± 0.025 | 0.00452 ± 0.00034 | ≤ 0 | 0.656 ± 0.088 | ≤ 0 | 0.245 ± 0.072 | 0.36 ± 0.22 | 0.634 ± 0.13 | 0.00747 ± 0.0021 | 0.552 ± 0.15
O=C1NCCN1c1ncc([N+](=O)[O-])s1 | 0.684 ± 0.55 | 0.564 ± 0.22 | 0.852 ± 0.12 | 1.16 ± 0.25 | 0.839 ± 0.018 | 0.982 ± 0.011 | 0.863 ± 0.052 | 0.658 ± 0.11 | 0.628 ± 0.47 | 0.389 ± 0.55 | 0.792 ± 0.11 | –
Cl.O=C1CC2(CCCC2)CC(=O)N1CCCCN1CCN(c2ncccn2)CC1 | 0.812 ± 0.33 | 0.485 ± 0.034 | 0.999 ± 0.1 | 1.05 ± 0.045 | 0.81 ± 0.029 | 1.03 ± 0.042 | 1 ± 0.013 | 0.865 ± 0.1 | 0.609 ± 0.44 | 0.97 ± 0.21 | 0.83 ± 0.039 | –
CCOC(=O)CCC(=O)O[C@H]1[C@H](O[C@@H]2[C@@H](C)[C@H](O[C@H]3C[C@@](C)(OC)[C@@H](O)[C@H](C)O3)[C@@H](C)C(=O)O[C@H](CC)[C@@](C)(O)[C@H](O)[C@@H](C)C(=O)[C@H](C)C[C@@]2(C)O)O[C@H](C)C[C@@H]1N(C)C | 0.685 ± 0.3 | 0.691 ± 0.34 | 0.982 ± 0.061 | 1.17 ± 0.28 | 0.835 ± 0.0032 | 1.018 ± 0.0098 | 0.941 ± 0.052 | 0.816 ± 0.11 | 0.599 ± 0.4 | 0.961 ± 0.23 | 0.831 ± 0.037 | 1.05 ± 0.026
CO[C@@H]1[C@@H](OC(=O)c2ccc(C)[nH]2)[C@@H](O)[C@@H](Oc2ccc3c(c2C)OC(=O)[C@H](NC(=O)c2[nH]cc(CC(=O)Nc4cc5ccc(O[C@@H]6OC(C)(C)[C@H](OC)[C@@H](OC(=O)c7ccc(C)[nH]7)[C@H]6O)c(C)c5oc4=O)c2C)C3)CC1(C)C | 0.165 ± 0.23 | 0.0977 ± 0.012 | 0.835 ± 0.013 | 0.759 ± 0.06 | 0.876 ± 0.11 | 0.892 ± 0.021 | 0.72 ± 0.087 | 1.09 ± 0.059 | 0.869 ± 0.57 | 1.26 ± 0.26 | 0.715 ± 0.093 | 2.26 ± 0.28
CC1CN(c2c(F)c(N)c3c(=O)c(C(=O)O)cn(C4CC4)c3c2F)CC(C)N1 (stereo not given) | 0.00841 ± 0.012 | 0.442 ± 0.043 | 1.49 ± 0.054 | 1.23 ± 0.24 | 0.715 ± 0.21 | 0.913 ± 0.04 | 0.883 ± 0.029 | 0.603 ± 0.083 | 0.597 ± 0.4 | 0.543 ± 0.76 | 0.92 ± 0.0099 | 0.989 ± 0.12
Cl.O=C(O)c1cn(-c2ccc(F)cc2)c2cc(N3CCNCC3)c(F)cc2c1=O | 0.0194 ± 0.027 | 0.484 ± 0.099 | 1.18 ± 0.41 | 1.19 ± 0.31 | 0.688 ± 0.12 | 0.955 ± 0.031 | 0.73 ± 0.11 | 0.698 ± 0.044 | 0.595 ± 0.41 | 0.919 ± 0.24 | 0.228 ± 0.089 | 0.836 ± 0.012
NC(=O)NN=Cc1ccc([N+](=O)[O-])o1 | 0.958 ± 0.23 | 0.58 ± 0.06 | 1.11 ± 0.018 | 1.32 ± 0.48 | 0.739 ± 0.24 | 0.955 ± 0.085 | 0.897 ± 0.13 | 0.491 ± 0.15 | 0.559 ± 0.37 | 0.933 ± 0.28 | 0.8 ± 0.09 | 1.05 ± 0.014
O=C1CN(N=Cc2ccc([N+](=O)[O-])o2)C(=O)N1 | 1.07 ± 0.045 | 0.467 ± 0.062 | 1.42 ± 0.59 | 1.32 ± 0.47 | 0.655 ± 0.11 | 0.964 ± 0.044 | 0.855 ± 0.027 | 0.649 ± 0.061 | 0.593 ± 0.41 | 0.96 ± 0.23 | 0.815 ± 0.028 | 1.051 ± 0.0033
Cc1scc2c1N(C(=O)CN1CCN(C)CC1)c1ccccc1NC2=O.Cl | 0.878 ± 0.31 | 0.526 ± 0.058 | 1.12 ± 0.35 | 1.17 ± 0.21 | 0.65 ± 0.14 | 1.1 ± 0.12 | 0.9435 ± 0.0079 | 0.703 ± 0.12 | 0.608 ± 0.41 | 0.931 ± 0.16 | 0.841 ± 0.091 | –
CO[C@@]12[C@@H]3N[C@@H]3CN1C1=C(C(=O)C(N)=C(C)C1=O)[C@@H]2COC(N)=O | 1.25 ± 0.4 | 0.689 ± 0.37 | 0.844 ± 0.031 | 1.17 ± 0.19 | 0.837 ± 0.014 | 0.979 ± 0.0078 | 0.861 ± 0.01 | 0.431 ± 0.072 | 0.615 ± 0.42 | 0.942 ± 0.24 | 0.82 ± 0.035 | 1.08 ± 0.11
CN(C)c1cc(CNCC(C)(C)C)c(O)c2c1C[C@H]1C[C@H]3[C@H](N(C)C)C(=O)[C@H](C(N)=O)C(=O)[C@@]3(O)C(=O)[C@@H]1C2=O | 0.256 ± 0.0049 | 0.355 ± 0.04 | 0.862 ± 0.018 | 1.09 ± 0.3 | 0.671 ± 0.07 | 0.9877 ± 0.0037 | 0.49613 ± 0.0003 | 0.133 ± 0.025 | 0.578 ± 0.38 | 1.23 ± 0.068 | 0.289 ± 0.1 | 1.13 ± 0.062
CCn1cc(C(=O)O)c(=O)c2cc(F)c(N3CCNC(C)C3)c(F)c21.Cl (stereo not given) | 0.0253 ± 0.036 | 0.786 ± 0.38 | 1.442 ± 0.0066 | 1.29 ± 0.3 | 0.712 ± 0.2 | 1.09 ± 0.16 | 1 ± 0.097 | 0.728 ± 0.031 | 0.577 ± 0.38 | 0.554 ± 0.78 | 1.16 ± 0.36 | 0.984 ± 0.05
O=C(Cn1cnnn1)NC1C(=O)N2C(C(=O)O)=C(CSc3nncs3)CSC12 (stereo not given) | 0.793 ± 0.43 | 0.757 ± 0.21 | 0.955 ± 0.18 | 0.505 ± 0.68 | 0.828 ± 0.017 | 1.045 ± 0.0046 | 0.932 ± 0.17 | 0.307 ± 0.16 | 0.598 ± 0.37 | 1.01 ± 0.22 | 0.799 ± 0.011 | 1.06 ± 0.098
CN1CCN(c2cc3c(cc2F)c(=O)c(C(=O)O)cn3-c2ccc(F)cc2)CC1.Cl | 0.0325 ± 0.046 | 0.445 ± 0.075 | 1.46 ± 0.11 | 1.3 ± 0.33 | 0.681 ± 0.17 | 0.957 ± 0.011 | 0.9286 ± 0.0092 | 0.593 ± 0.055 | 0.566 ± 0.37 | 0.959 ± 0.17 | 0.929 ± 0.056 | 0.9809 ± 0.0032
CCn1cc(C(=O)O)c(=O)c2cnc(N3CCNCC3)nc21 | 0.262 ± 0.12 | 0.533 ± 0.057 | 0.92 ± 0.084 | 1.16 ± 0.2 | 0.876 ± 0.015 | 0.94 ± 0.024 | 0.891 ± 0.16 | 0.865 ± 0.047 | 0.583 ± 0.38 | 1.136 ± 0.011 | 0.83 ± 0.027 | 0.99 ± 0.052
